Results with a measured potency or affinity are listed apart. Calls of active or inactive are those of the source.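 How the source made its calls: active means viability loss with a fitted half-maximal dose at or below twice the top valid dose, in every repeat test; inconclusive means repeat tests disagree, or a flat partial loss, or a poor fit; inactive means all tests inactive, including signal rising instead of falling.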
Assay: SK-MEL-5 parental line viability, dose response, MITF inhibitor project, cell-based, CellTiter-Glo, dry powder, set 6 (AID 624429)

For NC1=C(NS(=O)(=O)c2ccc(Br)s2)C(=O)c2ccccc2C1=O, which outcome is on record?
The outcome was “inactive”.
